Among the data in PubChem BioAssay (EPA / NIEHS) are outcome and AC50 values, retold here.

Read-out in assay [1]: Transforming growth factor beta 1 (TGFb1), TGFB1 (gene 7040)
As to the kind of experiment: BSK_KF3CT_TGFb1: BioMAP Diversity Plus: KF3CT Assay for Transforming growth factor beta 1 (TGFb1) Biomarker Activity (AID 2283072). The settings on record: primary human keratinocytes with fibroblasts; actives raise or lower the signal. A digest of the protocol: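 KF3CT co-culture (keratinocytes + fibroblasts), 24 h exposure → TGF-b1 ELISA → bidirectional fit, DMSO = baseline. Parallel SRB total-protein staining (0.1% SRB, 10% TCA fixation, 560 nm) for cytotoxicity.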

Read-out in assay [2]: C-C motif chemokine 2 (Homo sapiens) (UniProt P13500)
The assay is described as follows: BSK_KF3CT_MCP1: BioMAP Diversity Plus: KF3CT Assay for Monocyte Chemoattractant Protein 1 (MCP1/CCL2) Biomarker Activity (AID 2283073). Particulars: primary human keratinocytes with fibroblasts; actives raise or lower the signal. An outline of the steps: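 KF3CT skin co-culture (keratinocytes/foreskin fibroblasts), 24 h post-dose; MCP-1 by ELISA; gain/loss of signal fit bidirectionally vs DMSO baseline.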

Read-out in assay [3]: Matrix Metallopeptidase 9 (MMP9), MMP9 (gene 4318)
As to the kind of experiment: BSK_KF3CT_MMP9: BioMAP Diversity Plus: KF3CT Assay for Matrix Metallopeptidase 9 (MMP9) Biomarker Activity (AID 2283074).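 For AC50: MMP9 protein level quantified by ELISA in the co-culture.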 The settings on record: primary human keratinocytes with fibroblasts; actives raise or lower the signal. An outline of the steps:
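Values come from bidirectional fitting relative to DMSO of MMP-9 levels, which were measured by ELISA. Measurements were taken 24 h after chemical dosing of a keratinocyte and foreskin fibroblast co-culture.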

Read-out in assay [4]: urokinase plasminogen activator (uPA), PLAU (gene 5328)
The assay is described as follows: BSK_KF3CT_uPA: BioMAP Diversity Plus: KF3CT Assay for urokinase plasminogen activator (uPA) Biomarker Activity (AID 2283075). Particulars: primary human keratinocytes with fibroblasts; actives raise or lower the signal. An outline of the steps: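 Values derive from bidirectional fitting against DMSO controls. Keratinocyte/foreskin fibroblast co-cultures received chemical; 24 h later uPA was detected by ELISA, with SRB total-protein staining in parallel wells for overt cytotoxicity.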

Read-out in a further assay: CD40, CD40 (gene 958)
As to the kind of experiment: BSK_LPS_CD40: BioMAP Diversity Plus: LPS Assay for CD40 Biomarker Activity (AID 2283076). The settings on record: primary human HUVEC with PBMC; actives raise or lower the signal. An outline of the steps: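 ELISA readout of CD40 in HUVEC/PBMC co-culture (BSK_LPS system), 24 h post-dosing; bidirectional curve fit, DMSO baseline; parallel SRB total-protein staining for cytotoxicity.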

Read-out in assay [5]: E-selectin (Homo sapiens) (UniProt P16581)
The assay is described as follows: BSK_LPS_Eselectin: BioMAP Diversity Plus: LPS Assay for Eselectin Biomarker Activity (AID 2283077). The settings on record: primary human HUVEC with PBMC; actives raise or lower the signal. An outline of the steps:
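ELISA readout of E-selectin, 24 h post-dose, HUVEC + PBMC co-culture (LPS system). Gain or loss of signal vs DMSO baseline, bidirectional fit.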

Read-out in assay [6]: Interleukin-8 (IL8), CXCL8 (gene 3576)
As to the kind of experiment: BSK_LPS_IL8: BioMAP Diversity Plus: LPS Assay for Interleukin-8 (IL8) Biomarker Activity (AID 2283078). The settings on record: primary human HUVEC with PBMC; actives raise or lower the signal. An outline of the steps: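 HUVEC + PBMC co-culture, LPS-activated; test chemicals dosed, IL-8 read by ELISA at 24 h. Bidirectional curve fit vs DMSO baseline (gain or loss of signal).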

Assay [7] can be described thus: BSK_LPS_SRB: Viability Assessment in the BioMAP Diversity Plus: LPS Assay (AID 2283079).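 Note: total protein by sulforhodamine B absorbance as a cytotoxicity measure; measured one day after compound addition; fitted in both directions against DMSO so loss or gain of signal counts.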 The settings on record: primary human HUVEC with PBMC. An outline of the steps:
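HUVEC + PBMC co-culture, LPS-stimulated; compound 24 h. 10% TCA fix, 0.1% SRB stain, A560. Bidirectional fit vs DMSO.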

Read-out in assay [8]: Interleukin-1 alpha (IL1a), IL1A (gene 3552)
The assay is described as follows: BSK_LPS_IL1a: BioMAP Diversity Plus: LPS Assay for Interleukin-1 alpha (IL1a) Biomarker Activity (AID 2283080). The settings on record: primary human HUVEC with PBMC; actives raise or lower the signal. An outline of the steps: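 HUVEC/PBMC co-culture, LPS system; 24 h after dosing; IL-1a by ELISA; gain or loss of signal fitted bidirectionally vs DMSO baseline.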

Read-out in assay [9]: Monocyte Chemoattractant Protein-1 (MCP1), CCL2 (gene 6347)
As to the kind of experiment: BSK_LPS_MCP1: BioMAP Diversity Plus: LPS Assay for Monocyte Chemoattractant Protein-1 (MCP1) Biomarker Activity (AID 2283081).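 For AC50: secreted MCP-1 protein quantified by ELISA in culture supernatant.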 Particulars: primary human HUVEC with PBMC; actives raise or lower the signal. An outline of the steps: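 ELISA read-out of MCP-1 after 24 h chemical dosing of a human umbilical vein endothelial cell/peripheral blood mononuclear cell co-culture stimulated with LPS. Gain or loss of signal fitted relative to DMSO controls.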

Molecules are shown by their SMILES. Active and inactive are the calls of the source. Rule for the calls: active = hit-call score of the fitted dose curve at least 0.9, where 1 is the maximum; inactive = score below 0.9.

Sequence of E-selectin (Homo sapiens) (P16581 whole entry, looked up): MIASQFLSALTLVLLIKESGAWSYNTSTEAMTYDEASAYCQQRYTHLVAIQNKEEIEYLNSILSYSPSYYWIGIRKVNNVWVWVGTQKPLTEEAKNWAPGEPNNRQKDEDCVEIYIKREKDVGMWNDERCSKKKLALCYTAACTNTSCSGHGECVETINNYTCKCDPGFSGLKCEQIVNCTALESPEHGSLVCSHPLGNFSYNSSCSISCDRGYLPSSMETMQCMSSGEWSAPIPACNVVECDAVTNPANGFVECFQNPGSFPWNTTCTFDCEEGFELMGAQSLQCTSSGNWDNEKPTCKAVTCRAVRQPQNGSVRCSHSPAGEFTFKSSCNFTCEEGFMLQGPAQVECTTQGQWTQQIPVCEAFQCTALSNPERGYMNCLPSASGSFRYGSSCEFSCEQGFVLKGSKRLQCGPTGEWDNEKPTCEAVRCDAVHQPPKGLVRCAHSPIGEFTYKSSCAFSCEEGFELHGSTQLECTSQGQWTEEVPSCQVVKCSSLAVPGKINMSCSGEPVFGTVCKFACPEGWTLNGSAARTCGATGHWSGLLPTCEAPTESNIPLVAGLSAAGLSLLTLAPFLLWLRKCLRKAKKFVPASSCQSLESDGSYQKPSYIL

In the case of `Brc1ccc(Oc2ccccc2)cc1`, the outcome in assay [1] was “inactive”; in assay [2] it was “inactive”; in [3], “inactive”; in assay [4] it was “inactive”; with CD40, CD40 (gene 958), “inactive”; in assay [5], “inactive”. The outcome in assay [6], in assay [7], in assay [8] and in assay [9] was inactive.
On to `[As]#[In]`, for which the outcome is “inactive” in assay [1]; “inactive” in [2]; “inactive” in assay [3]; “inactive” in assay [4]; “inactive” in the assay with CD40, CD40 (gene 958); “inactive” in [5]. The outcome in assay [6], in [7], in [8] and in assay [9] was inactive.
In the case of `Clc1ccc(C(c2ccc(Cl)cc2)C(Cl)Cl)cc1`, the AC50 was 9.57 µM (active) in assay [1]; 10.4 µM (active) in assay [2]; 10.2 µM (active) in [3]; 11.6 µM (active) in assay [4]; 29 µM (active) with CD40, CD40 (gene 958); 30.3 µM (active) in [5]. The AC50 was 28.6 µM (active) in assay [8] and 35.2 µM (active) in [9].
As for `Nc1cc(Cl)cc(C(=O)O)c1Cl`, the outcome in assay [1] was “inactive”; in assay [2], “inactive”; in [3] it was “inactive”; in [4], “inactive”; in the assay with CD40, CD40 (gene 958) it was “inactive”; in [5], “inactive”. Also, the result in [6], in assay [7], in assay [8] and in assay [9] was inactive.
For the compound `CCN(CC)CCO`, the outcome is “inactive” in assay [1]; “inactive” in [2]; “inactive” in assay [3]; “inactive” in assay [4]; “inactive” with CD40, CD40 (gene 958); “inactive” in assay [5]. For the same compound, the result in assay [6], in assay [7], in assay [8] and in [9] was inactive.
Turning to `O=C(Oc1ccc(Br)cc1)N1CCN2CCC1CC2`, the outcome in assay [1] is “inactive”; in [2], “inactive”; in [3], “inactive”; in [4], “inactive”; with CD40, CD40 (gene 958), “inactive”; in assay [5] it was “inactive”. In addition, the result in assay [6], in assay [7], in assay [8] and in assay [9] was inactive.
As to `Nc1ccc(Cc2ccc(N)cc2)cc1`, the outcome was “inactive” in assay [1]; “inactive” in assay [2]; “inactive” in [3]; “inactive” in assay [4]; “inactive” in the assay with CD40, CD40 (gene 958); “inactive” in assay [5]. In addition, the outcome in assay [6], in assay [7], in [8] and in assay [9] was inactive.
With `CC(C)(C)OOC(C)(C)CCC(C)(C)OOC(C)(C)C`, the outcome in assay [1] was “inactive”; in assay [2] it was “inactive”; in assay [3], “inactive”; in [4], “inactive”; with CD40, CD40 (gene 958) it was “inactive”; in assay [5], “inactive”. Moreover, the outcome in [6], in [7], in assay [8] and in assay [9] was inactive.
For the compound `c1ccc2c(c1)-c1cccc3cccc-2c13`, the outcome in [1] was “inactive”; in [4] it was “inactive”; with CD40, CD40 (gene 958), “inactive”; in assay [5], “inactive”; in assay [6], “inactive”; in [7], “inactive”. Moreover, the outcome in assay [8] and in assay [9] was inactive. Further, in [3], the AC50 was 28.9 µM (active).
For `CCC12COCN1COC2`, the outcome in [1] is “inactive”; in assay [2] it was “inactive”; in assay [3] it was “inactive”; in assay [4] it was “inactive”; in the assay with CD40, CD40 (gene 958) it was “inactive”; in assay [5] it was “inactive”. Also, the result in assay [6], in assay [7], in [8] and in assay [9] was inactive.
Turning to `CCCCCOC(=O)c1ccccc1C(=O)OCCCCC`, the result in assay [1], in assay [2], in [3], in assay [4], in [8] and in assay [9] was inactive. In addition, the half-maximal activity concentration (AC50) with CD40, CD40 (gene 958) was 20 µM (active); in assay [5] it was 31.7 µM (active); in assay [6], 20 µM (active).
With `Cc1ccc([N+](=O)[O-])cc1`, the outcome in assay [1] is “inactive”; in assay [2], “inactive”; in [3], “inactive”; in assay [4], “inactive”; in the assay with CD40, CD40 (gene 958), “inactive”; in assay [5], “inactive”. The outcome in [6], in [7], in [8] and in assay [9] was inactive.
Turning to `N#CC(Br)Br`, the outcome in assay [1] was “inactive”; in [2], “inactive”; in assay [3] it was “inactive”; in assay [4] it was “inactive”; in the assay with CD40, CD40 (gene 958), “inactive”; in [5], “inactive”. The outcome in assay [6], in assay [7], in [8] and in assay [9] was inactive.
For `CCOc1cccc(C2(N3CCN(c4ccccc4)CC3)CCC(C)CC2)c1` (stereo not given), the outcome in assay [1] was “inactive”; in assay [2] it was “inactive”; in [3], “inactive”; in assay [4], “inactive”; with CD40, CD40 (gene 958) it was “inactive”; in assay [5], “inactive”. In addition, the outcome in assay [6], in assay [7], in assay [8] and in assay [9] was inactive.
Turning to `OCCOCCO`, the outcome was “inactive” in assay [1]; “inactive” in [2]; “inactive” in [3]; “inactive” in [4]; “inactive” in the assay with CD40, CD40 (gene 958); “inactive” in assay [5]. The outcome in assay [6], in [7], in assay [8] and in assay [9] was inactive.
As to `CCC[CH2][Sn]([Cl])([CH2]CCC)[CH2]CCC`, the half-maximal activity concentration (AC50) in assay [1] is 0.692 µM (active); in assay [3], 0.292 µM (active); in [4], 0.148 µM (active); with CD40, CD40 (gene 958), 0.148 µM (active); in assay [5], 0.148 µM (active); in assay [6], 0.148 µM (active). For the same compound, the concentration at half-maximal activity (AC50) in [7] is 0.269 µM (active); in assay [8], 0.344 µM (active); in assay [9], 0.148 µM (active).
In the case of `CC(C)(O)c1cnn2c(-c3ccc(F)c(-c4c(F)cccc4C#N)c3)cnc2n1`, the AC50 in assay [1] is 36 µM (active); in [3], 34.6 µM (active); in [4] it was 31.9 µM (active); in assay [6] it was 3.82 µM (active). In addition, the outcome in assay [2] was “inactive”; with CD40, CD40 (gene 958), “inactive”; in assay [5] it was “inactive”; in assay [7], “inactive”; in assay [8], “inactive”; in assay [9], “inactive”.
As for `Cn1cc(-c2ccccc2)c(=O)c(-c2cccc(C(F)(F)F)c2)c1`, the outcome in assay [1] is “inactive”; in assay [2], “inactive”; in [3] it was “inactive”; in [4] it was “inactive”; with CD40, CD40 (gene 958), “inactive”; in assay [5], “inactive”. The result in [6], in [7], in assay [8] and in [9] was inactive.
As to `[Cl-].[Cl-].[Hg+2]`, the AC50 is 7.74 µM (active) in assay [1]; 20 µM (active) in assay [2]; 13.5 µM (active) in [3]; 13.1 µM (active) in assay [4]; 38.8 µM (active) in the assay with CD40, CD40 (gene 958); 37 µM (active) in assay [5]. Further, the AC50 in assay [6] is 30.9 µM (active); in assay [7], 20 µM (active). Further, the result in [8] and in assay [9] was inactive.
`CCCCCCCCOC(=O)c1ccc(C(=O)OCCCCCCCC)c(C(=O)OCCCCCCCC)c1`: the outcome in assay [1] was “inactive”; in [2], “inactive”; in assay [3], “inactive”; in assay [4], “inactive”; with CD40, CD40 (gene 958), “inactive”; in [5] it was “inactive”. The outcome in assay [6], in assay [7], in [8] and in [9] was inactive.
Turning to `O=[N+]([O-])C(Br)(CO)CO`, the concentration at half-maximal activity (AC50) was 32 µM (active) in assay [1]; 34.4 µM (active) in [3]; 36.8 µM (active) in assay [4]; 29 µM (active) in the assay with CD40, CD40 (gene 958); 32.8 µM (active) in assay [5]; 34.2 µM (active) in assay [6]. Also, the AC50 in assay [7] is 29.6 µM (active); in [8], 34 µM (active); in assay [9], 25.9 µM (active). Further, the result in assay [2] was inactive.
